Screening results deposited in PubChem BioAssay by several laboratories.
CYP2C9 inh: blocks human cytochrome P450 2C9 | hit rate 20% among 96,000 | inhibition, % at 5 µM | P11712 | AID 777 | CYP2C9 Supersomes, luciferin-H conversion, luminescence;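 active means blocking of liver enzyme CYP2C9 beyond about 50% at 5 µM, limit read from the data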
CYP2C19 inh: human CYP2C19 inhibition; P33261; CYP2C19 Supersomes, luciferin-H EGE luminescence, 30 min; inhibition, % at 5 µM; hit rate 21% among 96,000;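 active means CYP2C19 inhibition above a set limit at 5 µM in the primary screen, cut at about 50% in these data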;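 further: plate controls were negative control wells for no effect and 2.5 mM tranylcypromine positive control for full effect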
Target sequence (P33261 whole entry, looked up): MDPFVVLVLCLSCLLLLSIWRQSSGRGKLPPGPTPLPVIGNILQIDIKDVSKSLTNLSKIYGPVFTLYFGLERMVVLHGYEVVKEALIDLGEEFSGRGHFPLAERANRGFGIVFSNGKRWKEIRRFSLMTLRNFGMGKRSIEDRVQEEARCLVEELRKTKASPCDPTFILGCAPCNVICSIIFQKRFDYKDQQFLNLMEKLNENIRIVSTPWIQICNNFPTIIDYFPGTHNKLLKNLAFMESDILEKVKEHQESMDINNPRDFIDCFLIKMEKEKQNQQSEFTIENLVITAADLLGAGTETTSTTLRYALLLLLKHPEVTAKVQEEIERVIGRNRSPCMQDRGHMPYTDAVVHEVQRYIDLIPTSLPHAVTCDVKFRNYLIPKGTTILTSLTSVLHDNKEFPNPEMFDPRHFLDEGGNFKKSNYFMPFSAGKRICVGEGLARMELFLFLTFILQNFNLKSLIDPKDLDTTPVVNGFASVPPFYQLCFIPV
PostGolgi yeast: growth inhibition of a yeast mutant, post-Golgi transport screen; post-Golgi transport phenotypic cell assay; inhibition, % at 10 µM; hit rate 0.9% among 98,000;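 further: yeast cells grown in 1536-well plates; yeast grown about 18 h at 30C before absorbance read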
PostGolgi ctrl: yeast control strain growth, post-Golgi counter-screen | efflux-deficient yeast background strain, growth absorbance A615, 16 h | inhibition, % at 10 µM | hit rate 5% among 98,000 | AID 738
CYP2C9 act: CYP2C9 (human) activation. P11712. recombinant CYP2C9, luciferin-H conversion, luminescence; active compounds read high; factor 1 = untreated enzyme, 0 = blocked. activation factor at 5 µM. hit rate 1.4% among 96,000. AID 1024;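 active means activation factor of 2 or more for CYP2C9 at a 5 µM dose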;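 further: 0 = sulfaphenazole-blocked wells and 1 = vehicle-only wells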
CYP2C19 activ: increases human CYP2C19 enzyme activity; P33261; recombinant CYP2C19, luciferin-H EGE luminescence; active compounds read high; 0 = fully inhibited enzyme, 1 = untreated enzyme; activation factor at 5 µM; 96,000 tested, under 10 active; AID 1025;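 active means activation factor of at least 2 at 5 µM in the primary screen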;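 further: 0 = wells with 2.5 mM tranylcypromine and 1 = vehicle-only wells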
An asterisk follows results filed as active; x = no result shown. Sampled rows, rich in hits. Any-hit rate of the full collection: about 32%. Unless noted, no stated cut-off is given here; in the data, active means inhibition above about 30%; inactive means the rest.

SMILES	CYP2C9 inh	CYP2C19 inh	PostGolgi yeast	PostGolgi ctrl	CYP2C9 act	CYP2C19 activ
COc1cccc2sc(Nc3nnc(-c4ccccc4Cl)o3)nc12	-19.8	-4.3	-1.0	19.7	1.2	1
COc1cc(Br)cc2cc(C(=O)N3CCN(c4ccccn4)CC3)c(=O)oc12	57.0*	74.2*	-3.3	12.7	0.4	0.3
COc1ccc(CCNC(=O)CCN2C(=O)C3CC=CCC3C2=O)cc1OC (centres undefined)	x	x	3.8	10.1	x	x
O=C(CCc1nc2ccccc2c(=O)[nH]1)NC1CCN(Cc2ccccc2)CC1	23.2	9.9	-1.0	-4.8	0.8	0.9
COc1ccccc1N1CCN(C(=O)CSc2nc3ccccc3c(=O)n2CC2CCCO2)CC1 (centres undefined)	65.9*	22.5	3.7	19.6	0.3	0.8
COc1ccc(C(=O)C[n+]2ccc3c(c2)nc(-c2cc(OC)c(OC)cc2OC)n3C)cc1	-1.5	1.4	-3.9	-2.5	1	1
CCCCNC(=O)COC(=O)c1ccc(Cl)c(S(N)(=O)=O)c1	-49.3	-13.9	-6.7	-3.8	1.5	1.1
Cc1[nH]n(-c2ccccc2)c(=O)c1/C=N/Nc1nncc(-c2ccccc2)n1	82.0*	59.3*	3.9	4.8	0.2	0.4
Cc1noc(C)c1COc1ccc(C(=O)OCC(=O)NC(=O)C2COc3ccccc3O2)cc1 (centres undefined)	40.7	13.8	-1.1	6.9	0.6	0.9
COc1ccccc1-n1cnc2cc(C(=O)NCCCN3CCOCC3)ccc21	27.1	18.1	20.6	-4.9	0.7	0.8
COc1ccc2c(c1)c1ncn(CCN3CCNCC3)c(=O)c1n2C	5.0	3.8	-4.1	7.3	0.9	1
COC(=O)COc1ccc(S(=O)(=O)Nc2ccc(C(N)=O)cc2)cc1Cl	41.5	14.7	-11.3	3.9	0.6	0.9
CCC(=O)N1CCc2cc(S(=O)(=O)N3CCc4ccccc4C3)ccc21	6.7	6.9	0.7	-2.2	0.9	0.9
O=C(c1cc(-c2ccc3c(c2)OCO3)on1)N1CCN(c2ccccc2)CC1	50.5*	10.5	-0.8	19.4	0.5	0.9
CC(C)C(c1nnnn1C(C)(C)C)N1CCN(c2cccc(Cl)c2)CC1 (centres undefined)	97.6*	69.5*	5.7	90.1*	0	0.3
CCc1nnc(NCC(=O)N2CCc3ccccc32)s1	59.5*	47.6	1.4	4.7	0.4	0.5
O=C(CCCOc1ccccc1)Nc1nnc(C2CCCO2)s1 (centres undefined)	55.5*	63.8*	-13.6	14.0	0.4	0.4
O=C(C1CC1)N1CCc2cc(Br)cc(S(=O)(=O)NCCN3CCOCC3)c21	22.5	8.0	10.2	21.1	0.8	0.9
COc1ccc(CNC(=O)CSc2nnnn2-c2ccc(O)cc2)cc1	-23.3	89.3*	-11.6	-5.3	1.2	0.1
CC(C)NC(=O)c1onc(CSc2cccc(F)c2)c1C(=O)O	34.8	-1.1	15.1	-4.3	0.7	1
Cc1nn(Cc2ccccc2Cl)c(C)c1N	7.5	74.6*	6.7	8.2	0.9	0.3
O=C(Cn1cnc2ccccc2c1=O)Nc1nnc(SCc2ccccc2)s1	9.1	-2.4	-5.7	1.4	0.9	1
CC[C@@H](C)[C@H](NC(=O)C1CCN(C(=O)[C@@H](NS(=O)(=O)c2ccc(C)cc2)C(C)C)CC1)C(=O)O	-1.3	16.1	7.0	12.7	1	0.8
C=CCn1c(SCC(=O)NCC(=O)OCC)nnc1-c1ccccn1	1.9	1.3	1.6	1.5	1	1
Cc1ccc2cccc(S(=O)(=O)Nc3ccc4c(c3)OCO4)c2n1	25.1	100.0*	-0.5	12.9	0.7	0
SMILES	CYP2C9 inh	CYP2C19 inh	PostGolgi yeast	PostGolgi ctrl	CYP2C9 act	CYP2C19 activ
CCOC(=O)Cc1csc(NC(=O)C(C)(C)CC)n1	43.3	14.0	15.3	7.3	0.6	0.9
COC(=O)c1c(C)noc1-c1cc(C)on1	-23.6	13.6	-4.4	4.6	1.2	0.9
Cc1ccc(C)c(NC(=O)Cn2nnc(C(=O)Nc3c(C)cccc3C)c2N)c1	-0.1	2.3	-1.6	1.7	1	1
O=C(CNC(=O)/C(=C\c1ccc(F)cc1)NC(=O)c1ccccc1)OCc1ccccc1	34.3	71.4*	4.5	3.3	0.7	0.3
COc1cccc(N2CC(O)=C(c3ccccc3)C2=N)c1	-5.5	11.6	-7.2	-3.3	1.1	0.9
COc1ccccc1NC(=O)N(Cc1ccco1)Cc1cc2cccc(C)c2[nH]c1=O	81.9*	89.6*	-3.4	36.7*	0.2	0.1
COc1ccc(-c2noc(CSc3nnc(-c4ccncc4)n3-c3ccc(F)cc3)n2)cc1OC	23.4	58.8*	0.2	-10.8	0.8	0.4
CCOc1ccc(NC(=O)C(C)O)c(NS(=O)(=O)c2ccc(CCNC(C)=O)cc2)c1 (centres undefined)	6.6	16.3	-3.9	-4.0	0.9	0.8
Cc1ccc(N(C(=O)Cn2nnc(-c3ccc(F)cc3)n2)C(CC(C)C)C(=O)NCC2CCCO2)cc1 (centres undefined)	40.0	23.3	3.3	1.8	0.6	0.8
CC1(C)CC(=O)C2=C(C1)Oc1ncn(CCCn3ccnc3)c(=N)c1C2c1ccccc1 (centres undefined)	90.4*	78.9*	6.8	6.6	0.1	0.2
C=CCNC(=O)c1onc(CSc2ccc(Cl)cc2)c1C(=O)O	73.4*	24.2	-5.0	8.3	0.3	0.8
COc1cccc(NS(=O)(=O)c2cc(C)ccc2OC)c1	52.3*	69.2*	1.6	16.4	0.5	0.3
O=C(COc1ccc(S(=O)(=O)NC2CCCCC2)cc1)NCC1CCCO1 (centres undefined)	17.2	-8.9	-1.1	11.6	0.8	1.1
O=C(NCc1ccccn1)Nc1cccc(Cl)c1	6.0	41.6	-0.8	-6.0	0.9	0.6
COC(=O)C1=C(C)Nc2nc(-c3ccccc3)nn2C1c1ccc(C)o1 (centres undefined)	70.6*	65.9*	9.8	21.7	0.3	0.3
O=C(NCc1cccnc1)C1CCCN(S(=O)(=O)c2ccc(Br)cc2)C1 (centres undefined)	45.7	63.0*	18.1	5.8	0.5	0.4
CCN(CC)c1nc2ccccc2nc1-n1nc(C)cc1C	39.2	48.2	-10.2	42.8*	0.6	0.5
CCSc1nnc(CNc2ccc(F)cc2)n1CC1CCCO1 (centres undefined)	-10.2	3.5	4.1	3.7	1.1	1
CCN1C2=NCCCN2c2cc(C)c(C)cc21	-10.0	-13.6	-0.2	-11.0	1.1	1.1
Cc1ccc(S(=O)(=O)N2CCN(CC(=O)NC(=O)NCc3ccccc3)CC2)cc1C	-1.5	11.0	4.8	-7.5	1	0.9
CC(C)OC(=O)C(CC(=O)O)NCc1ccccc1 (centres undefined)	5.6	-3.1	3.4	0.1	0.9	1
CCC(C)[C@H](NC(=O)N1CCN(c2cccc(C(F)(F)F)c2)CC1)C(=O)OC (some centres undefined)	-49.8	28.8	2.1	0.9	1.5	0.7
COc1ccc2c(c1)CCc1c(C(=O)NCc3ccco3)noc1-2	-40.8	62.4*	-1.9	17.8	1.4	0.4
COc1ccc(C(c2nnnn2C2CCCCC2)N2CCN(c3ccc(OC)cc3)CC2)cc1 (centres undefined)	85.4*	72.2*	13.5	16.0	0.1	0.3
CN1CCN(C(=O)/C(=C/c2ccccc2)c2ccccc2)CC1	8.6	33.5	-6.1	7.3	0.9	0.7
O=C(Nc1c(Cl)cccc1Cl)c1cc(=O)n(Cc2ccccc2)c(=O)[nH]1	-11.2	-5.0	0.8	-2.6	1.1	1.1
COc1ccc(CCN(Cc2cc3cccc(C)c3[nH]c2=O)C(=O)NC2CCCCC2)cc1OC	74.6*	65.8*	-5.8	-10.9	0.3	0.3
COC(=O)c1cc(C(=O)c2cccc(Cl)c2Cl)cn1C	-96.1	90.2*	-4.4	-0.5	2*	0.1
CC1(C)CC(=O)C2=C(C1)Oc1ncn(Cc3ccco3)c(=N)c1C2c1ccccc1 (centres undefined)	16.7	1.6	2.0	34.5*	0.8	1
